Hits are enriched below; roughly 0.97% of the tested compounds scored in any of these assays.
TcdB inh: TcdB glycohydrolase inhibitors, primary screen, biochemical, single point, plate reader; Toxin B (Clostridioides difficile), P18177; TcdB glycohydrolase enzymatic assay; inhibition, % at 9.99 µM; 350,000 compounds, 0.24% hits; AID 652162, 2013; in the data active = inhibition above about 10%
MazF activator: activators of E. coli MazEF toxin-antitoxin RNase, primary screen, biochemical, fluorescence, uHTS; Endoribonuclease toxin MazF (Escherichia coli (strain K12)), P0AE70; 350,000 compounds, 0.32% hits; activation, % at 20 µM; FAM/BHQ RNA-DNA oligo cleavage fluorescence, 5 h; in the data active = activation above about 50%
Target sequence (P0AE70 whole entry, looked up): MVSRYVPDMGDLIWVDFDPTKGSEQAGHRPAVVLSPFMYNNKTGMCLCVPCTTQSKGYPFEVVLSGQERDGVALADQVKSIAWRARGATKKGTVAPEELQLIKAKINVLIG
Mtb betalactam: beta-lactam sensitization of Mtb H37Rv, H37Rv; M. tuberculosis H37Rv growth with meropenem, percent inhibition; inhibition, % at 25 µM; 330,000 compounds, 0.27% hits; AID 434955, 2010;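 also: growth measured after seven days incubation then overnight dye step; 0% = bacteria only wells and 100% = bacteria with antibiotic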
UGM FP inh: M. tuberculosis UGM enzyme inhibitors, primary screen, biochemical, fluorescence polarization, single point; UDP-galactopyranose mutase (Mycobacterium tuberculosis (strain ATCC 25618 / H37Rv)), …; purified UGM, fluorescence polarization probe displacement; inhibition, % at 10 µM; 320,000 compounds, 0.06% hits; AID 504406, 2011; in the data active = inhibition above about 10%, passing the limit was not always enough
RecA splice inh: Mtb RecA intein splicing inhibitors, primary screen, biochemical, fluorescence, HTS; 290,000 compounds, 0.75% hits; cell-free RecA intein splicing; inhibition, % (test concentration not listed); AID 2221, 2009; Protein RecA (Mycobacterium tuberculosis (strain ATCC 25618 / H37Rv)), P9WHJ3; in the data active = inhibition above about 30%;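 also: 0% = vehicle wells and 100% = reference inhibitor control wells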
Rv3671c inh: Rv3671c serine protease inhibitors, primary screen, biochemical, fluorescence polarization, M. tuberculosis H37Rv; inhibition, % at 5.96 µM; 320,000 compounds, 0.048% hits; AID 2606, 2010; in the data active = inhibition above about 38%;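 also: extracellular domain of Rv3671c used as enzyme; 0% = enzyme with DMSO and 100% = no enzyme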
Target sequence (P9WHR9 whole entry, looked up, the tested form may be a part): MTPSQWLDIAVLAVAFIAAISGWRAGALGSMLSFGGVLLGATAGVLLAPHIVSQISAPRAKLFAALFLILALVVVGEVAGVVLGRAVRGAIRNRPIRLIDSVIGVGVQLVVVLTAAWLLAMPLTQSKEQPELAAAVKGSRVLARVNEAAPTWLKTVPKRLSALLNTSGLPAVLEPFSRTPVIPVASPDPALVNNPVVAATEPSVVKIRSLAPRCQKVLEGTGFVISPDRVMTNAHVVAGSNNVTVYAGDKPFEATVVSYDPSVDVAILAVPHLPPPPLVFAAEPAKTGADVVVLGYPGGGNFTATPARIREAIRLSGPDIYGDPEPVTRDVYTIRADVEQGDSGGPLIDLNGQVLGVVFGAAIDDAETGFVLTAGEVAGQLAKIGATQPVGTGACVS
GFP chromo cs: counter-screen: blocks GFP chromophore formation, dose response, counter-screen, biochemical, fluorescence, homogeneous; cell-free GFP chromophore formation; AID 434968, 2010; shares compounds with RecA splice inh; 2,100 compounds, 83% hits; EC50, µM
Numbers without * were called inactive. Unless noted, no rule for the calls is given here.

For O=C(Cc1cc(=O)[nH][nH]1)N/N=C/c1ccccc1Cl the results were TcdB inh 1.1, MazF activator -7.0, Mtb betalactam 1.6, UGM FP inh -3.3, RecA splice inh 74.0*, Rv3671c inh -39.8 and GFP chromo cs 7.7*.
COc1ccc(OCc2cc(C(=O)NC3CCOC(C)(C)C3)no2)c2ccccc12 (configuration not stated) was read as TcdB inh 1.9, Mtb betalactam 3.0, UGM FP inh -0.8, RecA splice inh 53.5*, Rv3671c inh -30.0 and GFP chromo cs 11.6*.
For Cc1ccc(C2C(C#N)=C(N)Oc3n[nH]c(-c4cccs4)c32)s1 (configuration not stated) the results were MazF activator 7.4, Mtb betalactam -8.1, UGM FP inh -1.1, RecA splice inh 66.7*, Rv3671c inh -16.2 and GFP chromo cs 8.81*.
Screening CCN(CC)CCN1C(=O)c2cccc3cc(N)cc(c23)C1=O returned TcdB inh 1.1, MazF activator -341.1, Mtb betalactam 1.0, UGM FP inh 4.7, RecA splice inh 45.6*, Rv3671c inh -0.4 and GFP chromo cs 0.424*.
For CO[C@H]1CN(C)C(=O)c2ccc(NC(=O)C3CC3)cc2OC[C@H](C)N(Cc2cccc(F)c2)C[C@@H]1C the results were TcdB inh -1.0.
For Cc1ccc(-c2cc(C(=O)N3CCc4ccccc4C3)[nH]n2)cc1C the results were TcdB inh 1.3, MazF activator -2.8, Mtb betalactam 0.5, UGM FP inh -2.0, RecA splice inh -1.3 and Rv3671c inh -1.1.
`COc1ccc(NC(=O)CN2C(=O)NC(C)(c3ccc(C)cc3)C2=O)c([N+](=O)[O-])c1` (configuration not stated) gave TcdB inh 0.6, MazF activator -10.8, Mtb betalactam 7.0, UGM FP inh 0.5, RecA splice inh -0.1 and Rv3671c inh 0.7.
For O=C(NCc1ccco1)/C(=C/c1cccc(C(F)(F)F)c1)c1nc2ccccc2[nH]1 the results were MazF activator 7.9, Mtb betalactam -4.1, UGM FP inh -0.3, RecA splice inh 37.6*, Rv3671c inh 1.1 and GFP chromo cs >38.
`Cc1ccc(-c2nnnn2-c2ccc(C)cc2)cc1` gave TcdB inh 1.1, MazF activator 0.7, Mtb betalactam 0.9, UGM FP inh -0.8, RecA splice inh 3.1 and Rv3671c inh 14.1.
Screening O=C(CCl)N1c2ccccc2OCC1c1ccccc1 (configuration not stated) returned TcdB inh 0.5, MazF activator -3.2, Mtb betalactam 99.0, UGM FP inh -1.6, RecA splice inh 80.7*, Rv3671c inh -6.5 and GFP chromo cs 4.47*.
`CCc1ccc(OCC(=O)N/N=C2\CC(=O)c3ccccc32)cc1` gave Mtb betalactam -13.4, UGM FP inh 1.6, RecA splice inh 53.0*, Rv3671c inh -68.3 and GFP chromo cs 8.83*.
For COc1cc(NC2CCCCC2O)c2nc(-c3ccc(Cl)cc3)ccc2c1 (configuration not stated) the results were TcdB inh 0.0, MazF activator -11.5, Mtb betalactam 20.6, UGM FP inh -0.1, RecA splice inh 51.2*, Rv3671c inh -35.7 and GFP chromo cs 0.179*.
Screening CCOC(=O)c1c(NC(=O)Nc2ccc(Cl)cc2)sc(C)c1C returned MazF activator 6.1, Mtb betalactam -0.2, UGM FP inh -4.4, RecA splice inh -3.8 and Rv3671c inh -1.9.
For COCC(=O)Nc1ccc2c(c1)[C@@H]1C[C@@H](CC(=O)NCCc3ccccc3)O[C@H](CO)[C@@H]1O2 the results were TcdB inh 0.8.
For CCN(CC)c1ccc2cc(-c3nc4ccccc4n3C)c(=O)oc2c1 the results were MazF activator inactive, Mtb betalactam inconclusive, UGM FP inh 2.0, RecA splice inh -388.3 and Rv3671c inh 8.4.
Screening C[C@@H]1CN([C@@H](C)CO)C(=O)c2cccc(NS(C)(=O)=O)c2O[C@H]1CN(C)S(=O)(=O)c1ccc(Cl)cc1 returned TcdB inh -0.3.
`COc1ccc(NC(=O)N(C)C[C@H]2Oc3ncc(C#CCC(C)C)cc3C(=O)N([C@@H](C)CO)C[C@@H]2C)cc1` gave TcdB inh -0.9.
Screening CC(=O)N(Cc1ccc(F)cc1)C1=C(NCCc2ccccc2)C(=O)c2ccccc2C1=O returned MazF activator -3.8, Mtb betalactam 99.9, UGM FP inh 0.6, RecA splice inh 77.5*, Rv3671c inh -49.9 and GFP chromo cs 11.2*.
COC(=O)C(C#N)C(c1cccnc1)c1c(C)[nH][nH]c1=O (configuration not stated) was read as TcdB inh -1.5, MazF activator -7.0, Mtb betalactam 3.2, UGM FP inh 1.0, RecA splice inh 85.3*, Rv3671c inh 5.6 and GFP chromo cs 7.79*.
Cc1cc(-c2ccccc2)nc2cc(C(=O)N(Cc3ccccc3)Cc3ccccc3)nn12 was read as MazF activator -14.9, Mtb betalactam 60.9, UGM FP inh 2.2, RecA splice inh 32.5*, Rv3671c inh -14.3 and GFP chromo cs >38.
`CCN(CC)CCNc1nc(-c2ccco2)c2c(c1C#N)CC(C)(C)OC2` gave TcdB inh 1.5, MazF activator -4.7, Mtb betalactam 0.0, UGM FP inh 0.2, RecA splice inh -3.6 and Rv3671c inh -7.6.
For CN1C(=O)c2cc(NC(=O)c3cccc(F)c3)ccc2OC[C@H]2O[C@H](CC(=O)NCC3CCCCC3)CC[C@H]21 the results were TcdB inh -5.9.
`N#CC1=C(N)Oc2n[nH]c(-c3cccs3)c2C1c1ccco1` (configuration not stated) gave MazF activator -56.8, Mtb betalactam -0.2, UGM FP inh -0.4, RecA splice inh 82.7*, Rv3671c inh -57.0 and GFP chromo cs 18.4*.
O=[N+]([O-])c1cncc([N+](=O)[O-])c1Nc1cccc(O)c1 was read as TcdB inh 0.8, MazF activator 12.6, Mtb betalactam 4.1, UGM FP inh 1.9, RecA splice inh 46.1*, Rv3671c inh 4.7 and GFP chromo cs 15.6*.
For COC(=O)[C@@]1(Cc2ccccc2)[C@@H]2C(=CC(=O)[C@H]2CC(=O)C(=O)N(C)C)CN1C(=O)c1ccccc1 the results were MazF activator 0.1, Mtb betalactam -7.1, UGM FP inh 1.8, RecA splice inh 69.5*, Rv3671c inh 3.4 and GFP chromo cs 15.6*.
O=C(N/N=C/c1cccc2ccccc12)c1cccc(F)c1 was read as TcdB inh 1.4, MazF activator 11.2, Mtb betalactam 1.6, UGM FP inh -0.2, RecA splice inh 3.0 and Rv3671c inh -12.8.

Screening data: PubChem, several laboratories
